m5-HT2A agonist = agonists of mouse serotonin 5-HT2A receptor (HTR2A); P35363; CHO-K1 mHTR2A beta-arrestin complementation, luminescence; percent of 30 µM serotonin response; activation, % at 7.6 µM; 360,000 tested, 0.66% active; AID 624169;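 active means activation above a run cutoff, the mean activation of all tested compounds plus 3 SD, cut at about 14% in these data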
sPLA2-III inh = Inhibits HGIII-sPLA2 liposome hydrolysis, primary screen; 370,000 tested, 0.56% active; inhibition, % at 12.2 µM; QFRET BODIPY PC-A2 liposome hydrolysis, fluorescence; AID 743126;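 active means inhibition above mean plus 3 SD of compounds lying within the high and low control bounds, cut at about 19% in these data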
HTR5A inv ctr = inverse agonist of human HTR5A in OPRM1-OPRD1 counter-screen; HTR5A cell line, luminescence, inverse agonism; inhibition, % at 9.3 µM; 340,000 tested, 0.083% active; in the data active means inhibition mostly above about 23%, no sharp cut-off; inactive means mostly below about 18%
HTR5A ag ctr = HTR5A agonism, opioid heterodimer counter-screen. HTR5A agonist assay, luminescence, cell-based. 340,000 tested, 0.61% active. P47898. activation, % at 9.3 µM; in the data active means activation mostly above about 9.5%, no sharp cut-off; inactive means mostly below about 7.6%
OPRM1-OPRD1 inv = inverse agonists of human mu-delta opioid receptor heterodimerization | P35372+P41143 | cell-based MOR-DOR heterodimer luminescence, inverse agonism | inhibition, % at 9.3 µM | 340,000 tested, 0.21% active | AID 504357; in the data active means inhibition above about 22%, passing the limit was not always enough
Target sequence (P35372 whole entry, looked up): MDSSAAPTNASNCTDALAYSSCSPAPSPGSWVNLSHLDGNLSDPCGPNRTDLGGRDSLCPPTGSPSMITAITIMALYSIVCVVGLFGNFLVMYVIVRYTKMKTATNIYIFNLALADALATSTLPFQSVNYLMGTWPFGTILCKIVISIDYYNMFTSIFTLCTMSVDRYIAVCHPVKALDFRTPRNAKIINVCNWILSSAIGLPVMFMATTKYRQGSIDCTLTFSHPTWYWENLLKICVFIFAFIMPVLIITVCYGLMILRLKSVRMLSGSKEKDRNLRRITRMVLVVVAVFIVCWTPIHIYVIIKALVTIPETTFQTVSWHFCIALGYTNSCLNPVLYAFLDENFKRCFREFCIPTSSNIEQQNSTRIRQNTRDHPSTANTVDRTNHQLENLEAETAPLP
Target sequence (P41143 whole entry, looked up): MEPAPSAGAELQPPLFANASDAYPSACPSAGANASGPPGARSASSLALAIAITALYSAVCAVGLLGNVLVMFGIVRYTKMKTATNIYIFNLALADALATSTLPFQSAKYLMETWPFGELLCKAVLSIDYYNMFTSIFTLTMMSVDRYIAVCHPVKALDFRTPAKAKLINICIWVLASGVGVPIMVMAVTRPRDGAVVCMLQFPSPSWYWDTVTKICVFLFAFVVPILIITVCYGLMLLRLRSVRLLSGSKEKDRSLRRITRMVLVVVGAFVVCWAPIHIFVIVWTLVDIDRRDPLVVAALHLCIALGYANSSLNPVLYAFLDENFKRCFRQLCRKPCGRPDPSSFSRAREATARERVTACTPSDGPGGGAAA
OPRM1-OPRD1 ag = agonists of human mu-delta opioid receptor heterodimerization; activation, % at 9.3 µM; cells, OPRM1-OPRD1 heterodimerization, luminescence; 340,000 tested, 0.3% active; P35372+P41143; in the data active means activation above about 18%
Numbers stand for hits; – = inactive; · = no result given. Compounds with a hit are over-represented: about 2.2% of the library has one in this group of screens.

SMILES	m5-HT2A agonist	sPLA2-III inh	HTR5A inv ctr	HTR5A ag ctr	OPRM1-OPRD1 inv	OPRM1-OPRD1 ag
CC(c1ccccc1)C1CC(=O)N(c2ccc([N+](=O)[O-])cc2)C1=O (stereo unspecified)	–	–	–	–	–	–
C/C(=N\Nc1nc2ccccc2[nH]1)c1ccccn1	–	–	–	–	61	–
Cn1c2ccccc2c2nnc(NN)nc21	–	–	–	–	–	–
CCn1c(N2CCN(C(=O)Nc3ccc(F)cc3)CC2)nc2ccccc21	–	–	–	–	–	–
O=C(Cc1c[nH]c2ccccc12)NCc1ccncc1	–	–	–	10.9	–	–
CC(C)OC(=O)C1=CNCC(C)(C)c2c1[nH]c1cc(F)ccc21	·	–	·	·	·	·
O=C(Nc1ccc(N2CCCCC2)c(C(=O)O)c1)c1ccco1	–	–	–	10.1	–	–
CCCN(CC(=O)Nc1ccccc1C)C(=O)COC(=O)c1cnc(C)cn1	–	–	–	10.3	–	–
Cc1cc2cc3c(cc2n2c(SCC(=O)Nc4nc(-c5ccccc5)cs4)nnc12)OCO3	·	–	·	·	·	·
CCN1CCN(Cc2ccc(NC(=O)c3cc(NC(=O)c4cnn(-c5ccccc5)c4N)cc(OC)c3)cc2C(F)(F)F)CC1	–	–	–	12	–	–
C[C@H]1[C@@H](NC(=O)C#Cc2ccccc2)CC[C@@]23CCCN2C(=O)CCC[C@@H]13	·	–	·	·	·	·
N#CC(C#N)=C1C=CC=CN1/C(=C\c1ccco1)C(=O)c1ccccc1	–	–	–	–	35.5	–
COC(=O)C1CN(C2CCCC2)CCS(=O)(=O)N1Cc1cn(Cc2ccc(F)cc2)nn1 (stereo unspecified)	·	–	·	·	·	·
CC1=CC2C(C(O)CC3(C)C2CC(C)C32OCOC23COCO3)C2(C)C/C(=C\O)C(=O)C=C12 (stereo unspecified)	–	–	–	31.3	–	25.6
Clc1ccc(OCCCNCc2ccccc2)c2ccccc12	–	–	–	10.4	–	–
O=C(NCc1cccnc1)NC1(c2ccccc2)CC1	20	–	–	–	–	–
CC(C)(C)c1ccc(C(=O)Nc2cc(Cl)ccc2C(=O)O)cc1	·	–	·	·	·	·
COc1ccc(Nc2nc(S(=O)(=O)c3ccc(C)cc3)c(Cl)s2)cc1	–	–	–	12.7	–	–
Nc1nc(CN2CCN(Cc3ccccc3)CC2)nc(Nc2ccc3c(c2)OCCO3)n1	–	–	–	–	–	–
O=S(=O)(NCCc1ccccc1)c1cccs1	–	–	–	–	–	–
O=C(CSc1nc2ccccc2s1)NNC(=S)Nc1ccccc1	–	–	–	–	–	–
Cc1ccccc1C(=O)c1ccc2c(c1)n(C)c(=O)n2C	–	–	–	11.8	–	–
Cc1ccc2c(c1)c1c3n2CCCNC3CCC1 (stereo unspecified)	–	–	–	10.4	–	–
c1ccc(COC2CCCN(Cc3nc(Cc4ccccc4)no3)C2)cc1 (stereo unspecified)	–	–	–	–	–	–
Nc1ccc(CC(N)c2csc(Nc3cc(Oc4ccccc4)ncn3)n2)cc1 (stereo unspecified)	–	–	·	·	·	·
SMILES	m5-HT2A agonist	sPLA2-III inh	HTR5A inv ctr	HTR5A ag ctr	OPRM1-OPRD1 inv	OPRM1-OPRD1 ag
Cc1ccccc1/C(N)=N/OC(=O)c1cccs1	–	–	–	11.6	–	–
C[C@H]1C2CC(OC(=O)Nc3ccc(C#N)cc3)C(C2)[C@H]2CCCCN21 (stereo partly specified)	·	–	·	·	·	·
Cn1c(=O)c(=O)n(C)c2cc(S(=O)(=O)N3CCN(Cc4ccc(F)cc4)CC3)ccc21	·	–	·	·	·	·
Cc1cc(C)nc(NC(=S)N2CCN(c3ncc(C(F)(F)F)cc3Cl)CC2)c1	·	–	·	·	·	·
CC(C)OCCCN1CC(=O)N2C(c3ccccc3)c3[nH]c4ccccc4c3C[C@H]2C1=O (stereo partly specified)	–	–	–	–	–	–
Cc1ccc2cc(NC(=O)c3ccccc3)ccc2n1	–	–	–	9.4	–	–
O=C(CSc1nc2ccccc2n1CCc1ccccc1)c1ccc(O)c(O)c1	–	24	–	–	–	–
CCn1c(Cc2cccs2)nnc1SCC(=O)Nc1cccc2ccccc12	·	–	·	·	·	·
COc1cccc(N2CCN(Cc3nc(N)nc(Nc4ccccc4OC)n3)CC2)c1	–	–	–	14	–	–
O=C(NCC1COCCO1)C1CCN(S(=O)(=O)c2ccc(Br)s2)CC1 (stereo unspecified)	·	–	·	·	·	·
COc1cc(/C=N\NC(=O)c2ccc(-c3ccccc3)cc2)ccc1OCC(N)=O	–	–	–	10.7	–	19.9
O=[N+]([O-])c1ccc(CSc2nnc(-c3cccc(Cl)c3)n2Cc2ccco2)cc1	·	–	·	·	·	·
COc1cc(C(=O)ON=C2C3CC4CC(C3)CC2C4)cc(OC)c1OC	–	–	–	11.9	–	–
CCCCc1c(C)nn(-c2nnc3c4ccccc4n(C)c3n2)c1C	–	–	–	11.8	–	–
CCCn1c(/C=N/Nc2nc3ccccc3[nH]2)nc2ccccc21	–	31	–	–	–	–
CC(C)OC(=O)c1ccc(NCc2cc(O)ccc2O)cc1	–	22	–	–	–	–
CCOc1ccc(N(CC(=O)NCc2ccc(F)cc2)C(=O)CCC(=O)Nc2nccs2)cc1	–	–	–	13	–	–
CCCCNC(=S)NNC(=O)c1cccnc1	–	–	–	–	–	–
CC1CCC2(CC1)CCN(CCCOC(=O)Nc1cccc(F)c1)C2=O (stereo unspecified)	·	–	·	·	·	·
COc1ccc(CCNS(=O)(=O)c2ccc3c(c2)NC(=O)CS3)cc1OC	–	–	–	11	–	–
CCOC(=O)c1c(C)[nH]c(C(=O)N/N=C\c2ccccc2O)c1C	–	–	–	–	–	–
COc1cc(/C=C2/SC(=NCc3ccccc3)N(Cc3ccccc3)C2=O)ccc1O	–	–	–	–	–	–
CCCSC1=C(C#N)C(c2ccc(OC)cc2)C2=C(CC(C)(C)CC2=O)N1 (stereo unspecified)	–	–	–	10.7	–	–
O=C(Cc1ccccc1)NN1C(=O)C2C3C=CC(C3)C2C1=O (stereo unspecified)	–	–	–	–	–	–
Cc1cc(C)c(S(=O)(=O)/N=C2/C=C(Sc3ncn[nH]3)C(=O)c3ccccc32)cc1C	–	–	–	–	–	20
CC(=O)Nc1ccc(-n2c(C)nc(=O)c(-c3ccccc3)c2C)cc1	–	–	–	10	–	–
C[C@@H]1[C@@H](c2ccccc2)OC(O)([C@H](Cc2ccccc2)NC(=O)OC(C)(C)C)CN1C (stereo partly specified)	·	–	·	·	·	·
CC1Cc2ccccc2N1C(=O)COC(=O)c1cccnc1Cl (stereo unspecified)	–	–	–	11	–	–
Cc1cccc(-c2n[nH]c(=S)n2/N=C/C=C/c2ccco2)c1	–	31	–	–	–	–
Cc1ccc(SCCNC(=S)Nc2cc(C)ccc2C)cc1	–	–	–	–	–	–

Screening data from PubChem BioAssay.
